Results filed as inconclusive are left out. Active and inactive are the calls of the source. How the source made its calls, unless noted: active means hit-call score of the fitted dose curve at least 0.9, where 1 is the maximum; inactive means score below 0.9.
What was measured:
[1] = UKN5_HCS_SBAD2_cell_viability: Viability Assessment in the University of Konstanz (UKN) Leist Lab Neurite Outgrowth Assay in human iPSC-derived immature Dorsal Root Ganglia Neurons (UKN5) (AID 2284056)
Method in brief: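 iPSC-derived immature peripheral neurons (SBAD2) seeded on Matrigel with CHIR99021, SU5402 and DAPT, dosed 1 h later for 24 h. Viability from Hoechst H-33342 and calcein-AM live staining, high-content imaging; bidirectional fit versus DMSO.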

[2] = UKN5_HCS_SBAD2_neurite_outgrowth: University of Konstanz (UKN) Leist Lab Neurite Outgrowth Assay in human iPSC-derived immature Dorsal Root Ganglia Neurons (UKN5) (AID 2284070); conditions: actives raise or lower the signal
Method in brief: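 Neurite outgrowth is quantified as calcein-AM-labelled neurite area in human iPSC-derived peripheral neurons treated for 24 h, starting 1 h after plating in medium with CHIR99021 (1.5 uM), SU5402 (5 uM) and DAPT (5 uM).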

[3] = UKN2_HCS_IMR90_neural_migration: University of Konstanz (UKN) Leist Lab Neural Crest Cell Migration Assay in human induced IMR90 Pluripotent Stem Cells (UKN2) (AID 2284204); conditions: actives raise or lower the signal
Method in brief: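 High-content imaging of calcein-AM and Hoechst stained cells quantifies migration into a stopper-defined gap after 24 h compound exposure. Neural crest cells from IMR90 iPSC migrated 24 h in EGF/FGF N2-S medium before dosing; DMSO baseline.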

[4] = UKN4_HCS_LUHMES_neurite_outgrowth: University of Konstanz (UKN) Leist Lab Neurite Outgrowth Assay in human LUHMES cells (UKN4) (AID 2284206); conditions: actives raise or lower the signal
Method in brief: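 Neurite area in dopaminergic-model LUHMES neurons is measured by high-content imaging of calcein-AM after 24 h treatment starting shortly after day-2 replating; Hoechst staining tracks viability.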

[5] = UKN4_HCS_LUHMES_cell_viability: Viability Assessment in the University of Konstanz (UKN) Leist Lab Neurite Outgrowth Assay in human LUHMES cells (UKN4) (AID 2284232)
Method in brief: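 Measured in replated, 2-day-differentiated LUHMES cells treated 24 h; stained 30 min with H-33342 and calcein-AM before high-content imaging.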

[6] = UKN2_HCS_IMR90_cell_viability: Viability Assessment in the University of Konstanz (UKN) Leist Lab Neural Crest Cell Migration Assay in human induced IMR90 Pluripotent Stem Cells (UKN2) (AID 2284233);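 further: cells exposed to compound for 24 h after a 24 h migration phase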
Method in brief: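 After calcein-AM/Hoechst staining, viability is quantified by high-content fluorescence imaging, relative to DMSO, in iPSC (IMR90)-derived neural crest cells. Exposure lasts 24 h, starting after a 24 h migration period on PLO/laminin/fibronectin coating.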

[7] = CCTE_Shafer_MEA_dev_firing_rate_mean: CCTE's Neural Network Formation Assay for Mean Firing Rate, Shafer Lab (AID 2284031);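 further: AUC of well mean spike rate recorded on DIV 5 7 9 and 12; curve fitted for loss of firing so AC50 reflects decreased mean firing rate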
Method in brief: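 Extracellular spike frequency, AUC over DIV 5–12 recordings, in rat cortical neuron MEA cultures dosed from plating; loss direction vs DMSO.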

[8] = CCTE_Shafer_MEA_dev_active_electrodes_number: CCTE's Neural Network Formation Assay for Number of Active Electrodes, Shafer Lab (AID 2284040; active means hit-call score of the fitted dose curve at least 0.9, where 1 is the maximum;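 further: potency for loss of active electrodes versus DMSO so lower counts are hits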)
Method in brief: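 Developing rat cortical networks on MEAs, exposed DIV 0–12. Value is the AUC of active-electrode counts (≥5 spikes/min) from days 5, 7, 9, 12, relative to DMSO.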

[9] = CCTE_Shafer_MEA_dev_burst_rate: CCTE's Neural Network Formation Assay for Burst Rate, Shafer Lab (AID 2284042);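 further: potency for loss of burst rate below DMSO control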
Method in brief: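 Developmental network assay measuring how 12-day exposure of rat cortical neuron cultures alters bursting on extracellular MEA recordings. Values are AUC of well-mean burst rate across four recording days, relative to DMSO vehicle.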

[10] = CCTE_Shafer_MEA_dev_bursting_electrodes_number: CCTE's Neural Network Formation Assay for Number of Bursting Electrodes, Shafer Lab (AID 2284043; active means hit-call score of the fitted dose curve at least 0.9, where 1 is the maximum;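 further: potency is for loss of bursting electrodes relative to DMSO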)
Method in brief: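 Number of electrodes reaching ≥1 burst every 2 min was recorded at DIV 5, 7, 9 and 12 and collapsed as trapezoidal area under the curve. Cultures were rat cortical neurons on MEA plates, dosed continuously from plating with medium and treatment refreshed on DIV 5 and 9.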

[11] = CCTE_Shafer_MEA_dev_burst_duration_mean: CCTE's Neural Network Formation Assay for Mean Burst Duration, Shafer Lab (AID 2284045);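 further: curve fitted for loss meaning shorter burst duration than DMSO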
Method in brief: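 Mean single-electrode burst duration (first to last spike), averaged over bursting electrodes per well, then integrated as area-under-curve across recordings at days 5, 7, 9 and 12. Rat cortical cultures on MEAs, compound present from plating, refreshed at feeds.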

[12] = CCTE_Shafer_MEA_dev_inter_network_spike_interval_mean: CCTE's Neural Network Formation Assay for Mean Inter-network Spike Interval, Shafer Lab (AID 2284047);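 further: potency for a decrease in mean inter-network spike interval below DMSO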
Method in brief: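 Compound was given at plating to primary rat cortical neurons and renewed with full medium changes on DIV 5 and 9. Extracellular activity was recorded on days 5, 7, 9, 12; AUC values were fitted for loss relative to DMSO control.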

[13] = CCTE_Shafer_MEA_dev_network_spike_number: CCTE's Neural Network Formation Assay for Number of Network Spikes, Shafer Lab (AID 2284048);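 further: synchronized bursts across electrodes counted on days 5 7 9 12 and integrated as AUC; fit as a loss of signal meaning fewer network spikes than DMSO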
Method in brief: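 Number of network spikes (coordinated firing across electrodes) recorded on days 5, 7, 9 and 12 and summarised as area under the curve. Rat cortical cultures on MEA, continuous compound exposure with full medium/treatment exchange at DIV 5 and 9.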

[14] = CCTE_Shafer_MEA_dev_network_spike_peak: CCTE's Neural Network Formation Assay for Mean Number of Electrodes in Network Spike, Shafer Lab (AID 2284049);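 further: fitted for loss of signal meaning fewer electrodes in network spikes than DMSO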
Method in brief: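 Rat cortical primary culture, 1.5 x 10^5 cells/well, 48-well MEA (16 electrodes/well). Dosing day 0 through DIV 12, full media/compound exchange DIV 5, 9. AxIS adaptive spike detection; AUC over days 5/7/9/12; loss-of-signal vs DMSO.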

[15] = CCTE_Shafer_MEA_dev_spike_duration_mean: CCTE's Neural Network Formation Assay for Mean Spike Duration, Shafer Lab (AID 2284051);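 further: mean network spike duration pooled as area under curve over DIV 5 to 12 recordings; potency for a decrease in mean network spike duration versus DMSO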
Method in brief: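 With DMSO as baseline, loss of mean network spike duration was scored from extracellular recordings of rat cortical neurons on MEA plates. Exposure spanned plating to DIV 12; the four recording days were collapsed into one AUC value.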

[16] = CCTE_Shafer_MEA_dev_network_spike_duration_std: CCTE's Neural Network Formation Assay for Standard Deviation of Network Spike Duration, Shafer Lab (AID 2284052);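 further: hits are decreases in network spike duration SD versus DMSO vehicle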
Method in brief: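 Developing networks of rat cortical neurons were exposed over twelve days in vitro on 48-well MEA plates. Trapezoidal AUC of recordings (DIV 5–12) was analysed for signal loss relative to DMSO vehicle.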

[17] = CCTE_Shafer_MEA_dev_per_network_spike_spike_number_mean: CCTE's Neural Network Formation Assay for Mean Number of Spikes in a Network Spike, Shafer Lab (AID 2284053);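 further: fitted as decrease in spikes per network spike relative to DMSO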
Method in brief: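 First, rat cortical cells (1.5 x 10^5/well) were seeded onto MEA wells; second, dosing began at plating and was refreshed on DIV 5 and 9; finally, network-spike spike counts across DIV 5–12 were summarized as AUC.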

[18] = CCTE_Shafer_MEA_dev_per_network_spike_spike_percent: CCTE's Neural Network Formation Assay for Percent of Spikes in a Network Spike, Shafer Lab (AID 2284054)
Method in brief: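 Metric: fraction of spikes falling in a 0.05 s window at network-spike peaks. Recordings were made on days 5, 7, 9 and 12 and collapsed by trapezoidal AUC. Cultures were rat cortical neurons on MEA plates, dosed continuously from plating, re-dosed at media changes.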

[19] = CCTE_Shafer_MEA_dev_LDH: CCTE's Lactate Dehydrogenase Assay for Cytotoxicity in the Neural Network Formation Assay, Shafer Lab (AID 2284068; active means hit-call score of the fitted dose curve at least 0.9, where 1 is the maximum;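 further: exposure for twelve days from plating with re-dosing on DIV 5 and 9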)
Method in brief: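 Developing rat cortical networks on MEA plates are exposed to compound for 12 days from plating. LDH activity is measured spectrophotometrically, with DMSO as baseline.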

[20] = CCTE_Shafer_MEA_dev_AB: CCTE's Alamar Blue Assay for Cytotoxicity in the Neural Network Formation Assay, Shafer Lab (AID 2284083; active means hit-call score of the fitted dose curve at least 0.9, where 1 is the maximum;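 further: resazurin reduction fluorescence as viability of cultured neurons; twelve days of exposure from plating with re-dosing on DIV 5 and 9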)
Method in brief: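 Cytotoxicity companion to the developmental MEA: primary rat cortical neurons, 12-day exposure starting day 0, compound refreshed DIV 5 and 9; resazurin fluorescence, fitted against DMSO vehicle.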

[21] = CCTE_Shafer_MEA_dev_mutual_information_norm: CCTE's Neural Network Formation Assay for Mutual Information Normalization, Shafer Lab (AID 2284091);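 further: mutual information between electrodes summarised as area under curve across four recording days; potency is for a decrease in mutual information relative to DMSO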
Method in brief: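 Shared information across electrodes, tracked on days 5, 7, 9 and 12 of network development and collapsed as trapezoidal area under the curve. Rat cortical cultures were treated continuously from plating, with treatment renewed at feeds on DIV 5 and 9; DMSO baseline, negative-direction fit.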

[22] = CCTE_Shafer_MEA_dev_correlation_coefficient_mean: CCTE's Neural Network Formation Assay for Mean Correlation Coefficient, Shafer Lab (AID 2284093);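 further: well mean pairwise spike train correlation integrated as AUC over recording days 5 to 12; potency fitted for loss of correlation relative to DMSO vehicle wells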
Method in brief: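 Extracellular firing from rat cortical networks on 48-well MEAs, DMSO-referenced, negative fitting direction. Compound present from plating to DIV12; mean pairwise correlation per well integrated over DIV5–12 recordings by trapezoidal AUC.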

[23] = CCTE_Mundy_HCI_Cortical_Synap_Neur_Matur_NeuriteSpotCountPerNeuriteLength: CCTE's Synaptogenesis and Neurite Maturation Assay in rat cortical cells for Neurite Spot Count per Neurite Length, Mundy Lab (AID 2284210)
Method in brief: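 Synaptophysin spots per unit neurite length, measured by automated imaging of MAP2/synaptophysin/Hoechst-stained neurons. Cultures from rat cortex received chemical at DIV 7 with media change through DIV 12; glial growth arrested by AraC at DIV 5; DMSO baseline.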

[24] = CCTE_Mundy_HCI_Cortical_NOG_NeuriteLength: CCTE's Neurite Outgrowth Assay in rat cortical cells for Neurite Length, Mundy Lab (AID 2284213);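 further: neurites imaged about 48 to 50 h after chemical exposure began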
Method in brief: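 First, rat primary cortical cells were plated and, 2 h later, given test chemical as a 1/10 dilution. Finally, βIII-tubulin immunostaining enabled automated imaging of neurite length.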

[25] = CCTE_Mundy_HCI_Cortical_Synap_Neur_Matur_NeuriteLength: CCTE's Synaptogenesis and Neurite Maturation Assay in rat cortical cells for Neurite Length, Mundy Lab (AID 2284214)
Method in brief: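 DMSO-normalised neurite length, from high-content imaging of anti-MAP2-stained rat cortical cells fixed at DIV 12. Glia were suppressed with AraC (DIV 5) before chemical exposure from DIV 7.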

[26] = CCTE_Mundy_HCI_Cortical_Synap_Neur_Matur_SynapseCount: CCTE's Synaptogenesis and Neurite Maturation Assay in rat cortical cells for Synapse Count, Mundy Lab (AID 2284218)
Method in brief: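 Endpoint: synapses/neuron by HCI (synaptophysin puncta on MAP2-labelled neurites, Hoechst nuclei). Rat primary cortical cells, AraC DIV 5, dosed DIV 7, fixed DIV 12; DMSO negative control.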

[27] = CCTE_Mundy_HCI_hN2_NOG_NeuriteCount: CCTE's Neurite Outgrowth Assay in human hN2 cells for Neurite Count, Mundy Lab (AID 2284219; active means hit-call score of the fitted dose curve at least 0.9, where 1 is the maximum)
Method in brief: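 In this morphology assay, hNP1-derived neurons received test chemical 2 h post-plating and were fixed two days later in warm paraformaldehyde/sucrose containing Hoechst 33342. Neurites, labelled by rabbit anti-βIII-tubulin (1:800) and Alexa Fluor-488 (1:500), were counted automatically.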

[28] = CCTE_Mundy_HCI_hN2_NOG_NeuriteLength: CCTE's Neurite Outgrowth Assay in human hN2 cells for Neurite Length, Mundy Lab (AID 2284220; active means hit-call score of the fitted dose curve at least 0.9, where 1 is the maximum)
Method in brief: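 Plate hNP1-derived neurons, then add chemical 2 h later as a 1/10 dilution. Stain with anti-βIII-tubulin then Alexa Fluor-488 secondary, and image automatically to measure neurite length.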

[29] = CCTE_Mundy_HCI_hN2_NOG_NeuronCount: CCTE's Neurite Outgrowth Assay in human hN2 cells for Neuron Count, Mundy Lab (AID 2284221; active means hit-call score of the fitted dose curve at least 0.9, where 1 is the maximum)
Method in brief: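 Read-out is the number of betaIII-tubulin-positive neurons imaged by automated high-content analysis, with DMSO as negative control.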

[30] = CCTE_Mundy_HCI_Cortical_Synap_Neur_Matur_CellBodySpotCount: CCTE's Synaptogenesis and Neurite Maturation Assay in rat cortical cells for Cell Body Spot Count, Mundy Lab (AID 2284223)
Method in brief: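 Rat cortical neurons; AraC @ DIV 5; dose + media change DIV 7; fix DIV 12; anti-MAP2/anti-synaptophysin IF, Hoechst; HCI count of soma synaptophysin puncta/neuron; DMSO = negative control.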

[31] = CCTE_Mundy_HCI_hNP1_Pro_ResponderAvgInten: CCTE's Proliferation Assay in human neuroprogenitor cells, Mundy Lab (AID 2284224; active means hit-call score of the fitted dose curve at least 0.9, where 1 is the maximum;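 further: human neural progenitor cells hNP1 derived from WA09 embryonic stem cells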)
Method in brief: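 Proliferation was scored as BrdU labelling intensity in human neural progenitors derived from WA09 embryonic cells, measured 26.25 hours after chemical dosing. Activity was fitted relative to DMSO.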

[32] = CCTE_Mundy_HCI_Cortical_NOG_NeuronCount: CCTE's Neurite Outgrowth Assay in rat cortical cells for Neuron Count, Mundy Lab (AID 2284236; active means hit-call score of the fitted dose curve at least 0.9, where 1 is the maximum;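 further: neurons counted by imaging betaIII-tubulin and Hoechst stained cortical cells; cells exposed to compound for about 48 hours before fixation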)
Method in brief: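 Read-out: neuron number by high-content imaging of betaIII-tubulin (Alexa Fluor-488) and Hoechst-labelled rat primary cortical cells.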

[33] = CCTE_Mundy_HCI_hNP1_Casp3_7: CCTE's Caspase-Glo 3/7 Assay in human neuroprogenitor cells for Apoptosis, Mundy Lab (AID 2284240)
Method in brief: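 Apoptosis is scored by activated caspase-3/7 luminescence in WA09-derived neural progenitor cells, measured 26.5 h after chemical dosing. Values represent gain of signal relative to DMSO vehicle.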

[34] = CCTE_Mundy_HCI_Cortical_Synap_Neur_Matur_NeuronCount: CCTE's Synaptogenesis and Neurite Maturation Assay in rat cortical cells for Neuron Count, Mundy Lab (AID 2284242; active means hit-call score of the fitted dose curve at least 0.9, where 1 is the maximum;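 further: hits reduce neuron count versus DMSO baseline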)
Method in brief: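 Measured at DIV 12: fluorescently labelled neurons (Hoechst nuclei, MAP2) in rat primary cortical cultures, counted by high-content imaging. AraC suppressed glia from DIV 5; DMSO served as negative control.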

Measured: AC50

[CH3][Sn]([CH3])([CH3])[Cl]
active: [1] 18800 nM | [2] 3100 nM | [3] 7880 nM | [4] 2500 nM | [5] 4020 nM | [6] 4510 nM

O.O.O.O.O.[Cd+2].[Cd+2].[Cl-].[Cl-].[Cl-].[Cl-]
active: [7] 227 nM | [8] 362 nM | [9] 188 nM | [10] 300 nM | [11] 375 nM | [12] 38.4 nM | [13] 117 nM | [14] 372 nM | [15] 295 nM | [16] 181 nM | [17] 226 nM | [18] 228 nM | [19] 499 nM | [20] 458 nM | [21] 135 nM | [22] 246 nM | [23] 4370 nM | [24] 30800 nM | [25] 1840 nM | [26] 1670 nM | [27] 30000 nM | [28] 31600 nM | [29] 14100 nM | [32] 76600 nM | [33] 50000 nM | [34] 1240 nM
inactive: [30] | [31]

Clc1cc(Cl)c(-c2cc(Cl)c(Cl)c(Cl)c2Cl)cc1Cl
active: [3] 5570 nM | [4] 14200 nM | [5] 19100 nM | [6] 13300 nM
inactive: [1] | [2]

O=[As](O)(O)O
active: [1] 4310 nM | [2] 1400 nM | [4] 74500 nM | [5] 71400 nM | [6] 104000 nM
inactive: [3]

Reference: PubChem BioAssay (EPA / NIEHS)
